This is part of a sample that, as a whole, favours compounds with a hit. Of some 83,000 tested, about 20% had one in any assay.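 How to read the values: 0–100, growth inhibition (40 = 60% inhibited); 0, no net growth; -100 to 0, cell death (-40 = 40% of starting cells died; -100 = all dead).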 A number with no mark means an inactive call. Activity calls are given as the source filed them. How the source made its calls: active means growth percent below 10; inactive means the rest.
Assays:
Assay in all cases: NCI-60 one-dose screen, 48 h (100 = growth as untreated, 0 = no growth, -100 = all killed)
Settings in all cases: 10 µM unless noted
[1] = tested on: SR leukemia
[2] = tested on: RPMI-8226 leukemia
[3] = tested on: OVCAR-8 ovarian
[4] = tested on: OVCAR-5 ovarian
[5] = tested on: OVCAR-4 ovarian
[6] = tested on: SK-OV-3 ovarian
[7] = tested on: IGROV1 ovarian
[8] = tested on: OVCAR-3 ovarian
[9] = tested on: NCI/ADR-RES ovarian
[10] = tested on: HS 578T breast

Row | SMILES | growth [1] | growth [2] | growth [3] | growth [4] | growth [5] | growth [6] | growth [7] | growth [8] | growth [9] | growth [10]
1 | COC(=O)c1ccc([N+](=O)[O-])c(C)c1 | 79.8% | 81.1% | 108% | 90.7% | 101% | 106% | 93.1% | 105% | 108% | –
2 | O=C(O)CCCCCNC(=O)OCc1ccccc1 | 98% | 81.5% | 112% | 97.7% | 98.5% | 106% | 93.9% | 104% | 110% | –
3 | N#C/C(=C\c1ccc2c(c1)OCO2)c1ccccc1 | 14.2% | 74.8% | 90.1% | 79.6% | 99.8% | 87.3% | 62.8% | 79.4% | 47.8% | –
4 | c1ccc2[nH]c(Cc3nc4ccccc4[nH]3)nc2c1 | 100% | 71.9% | 112% | 92% | 96.5% | 126% | 92.2% | 122% | 110% | –
5 | O=C(O)c1ccccc1Cc1ccc2c(c1)CCCC2 | 106% | 108% | 105% | 104% | 111% | 111% | 99.5% | 111% | 115% | –
6 | Cc1cc(C(=O)c2ccccc2)cc(C)c1O | 55.6% | 81.2% | 101% | 99.5% | 86.8% | 101% | 103% | 109% | 104% | –
7 | CCCCCC#CC(=O)O | 97.7% | 99.7% | 98.3% | 105% | 103% | 102% | 100% | 123% | 119% | –
8 | Oc1cccc(CNC2CCCCC2)c1 | 102% | 104% | 110% | 108% | 126% | 109% | 108% | 119% | 110% | –
9 | Cc1ccnc(Nc2nc3ccccc3[nH]2)n1 | 97.1% | 94.1% | 106% | 95.3% | 109% | 101% | 97.6% | 132% | 112% | –
10 | Cc1ccc(S(=O)(=O)Oc2ccc3sc4c(CO)ccc(NCCN(C)C)c4c(=O)c3c2)cc1 | -38.8% [100 µM] (active) | -43.4% [100 µM] (active) | -73.3% [100 µM] (active) | -93.2% [100 µM] (active) | -97.9% [100 µM] (active) | -85.1% [100 µM] (active) | -74.1% [100 µM] (active) | -79.3% [100 µM] (active) | -58% [100 µM] (active) | –
11 | COC1OC(COC(C)=O)C(OC(C)=O)C(OC(C)=O)C1OC(C)=O (configuration not stated) | 95.5% | 96.4% | 97.9% | 93% | 86.5% | 101% | 118% | 96% | 95.2% | 101%
12 | CCC(/C=C\C(C)=O)CC | 101% | 97.6% | 103% | 104% | 86.5% | 110% | 115% | 122% | 105% | 102%
13 | CCCCCCCCNC(=O)C(C)C | 102% | 99.1% | 109% | 97.9% | 96.9% | 105% | 107% | 109% | 117% | 97.1%
14 | COc1c(CNC(=O)CCl)cc2[nH]c(C)cc2c1CNC(=O)CCl | 34.9% | 58.5% | 53% | 96.7% | 45.3% | 70.3% | 33.8% | 30.9% | 118% | –
15 | CCC1CCC(C)NC1 (configuration not stated) | 109% | 98.6% | 102% | 107% | 107% | 111% | 110% | 104% | 101% | –
16 | C/C=C/C1OCC(CC)C(CCC)O1 (configuration not stated) | 102% | 94.5% | 103% | 98.7% | 110% | 108% | 104% | 106% | 108% | –

Row | SMILES | growth [1] | growth [2] | growth [3] | growth [4] | growth [5] | growth [6] | growth [7] | growth [8] | growth [9] | growth [10]
17 | O=c1cc(C(F)(F)F)[nH]c(=S)[nH]1 | 91.7% | 111% | 105% | 102% | 107% | 99.9% | 105% | 120% | 109% | –
18 | N#CCCN1C(=O)CCC1C(=O)O (configuration not stated) | 92.9% | 95.2% | 98.1% | 105% | 114% | 145% | 107% | 115% | 119% | –
19 | O=Cc1ccc(Cl)c(Cl)c1 | 98% | 105% | 101% | 99.8% | 95.8% | 112% | 83.7% | 116% | 95.4% | –
20 | CCOc1ccc(C(=O)NCC(C)C)cc1 | 102% | 105% | 105% | 105% | 97.2% | 99.7% | 110% | 109% | 111% | –
21 | Cn1c(=O)c2[nH]c(CCCCC(=O)O)nc2n(C)c1=O | 112% | 91.2% | 101% | 112% | 124% | 113% | 110% | 113% | 108% | –
22 | ON1CCCC1 | 90.3% | 88.2% | 103% | 103% | 107% | 102% | 108% | 112% | 102% | –
23 | CCCCOC(=O)c1ccccc1O | 154% | 16.5% | 107% | 101% | 105% | 110% | 118% | 124% | 110% | –
24 | O=C1NC(=O)/C(=C\c2ccncc2)N1 | 92.2% | 103% | 103% | 98.3% | 98.6% | 99.2% | 109% | 94.3% | 103% | –
25 | Clc1ccc(/C=C/c2ccccn2)cc1 | 98.2% | 45.5% | 105% | 112% | 62.3% | 104% | 87.2% | 98.4% | 98.8% | –
26 | CC(C)C1CCC(C)C(O)C1 (configuration not stated) | 96.1% | 101% | 99.1% | 108% | 108% | 106% | 104% | 105% | 103% | –
27 | CCC12OC(COc3ccccc3)CN1CCN2c1ccccc1 (configuration not stated) | 96.9% [100 µM] | 94.4% [100 µM] | 96.5% [100 µM] | 98% [100 µM] | 95.5% [100 µM] | 106% [100 µM] | 93.4% [100 µM] | 110% [100 µM] | 100% [100 µM] | –
28 | Nc1cc2c(cc1Cl)C(=O)c1ccccc1C2=O | 59.8% | 51.1% | 21.7% | 58.5% | 9.39% (active) | 39.1% | 35.5% | 62.3% | 24.1% | –
29 | CCOC(=O)CNC | 93.2% | 99.7% | 91.3% | 97.2% | 96.5% | 106% | – | 111% | 100% | 121%
30 | C=C(c1ccc(N(C)C)cc1)c1ccc(N(C)C)cc1 | 11.8% | 7.06% (active) | -5.66% (active) | 16% | 48.9% | 27.4% | 25.4% | -33% (active) | -35.5% (active) | –
31 | CC(C)c1ncc([N+](=O)[O-])n1C | 106% | 102% | 97.5% | 103% | 117% | 112% | – | 125% | 108% | 80.1%

Source: PubChem BioAssay (NCI)
